Measured values taken from the supplement of paper PMC4894684.
Structures can show the parent of a compound that is named as a salt. ± gives the standard deviation of the averaged measurements.

System: Toxoplasma gondii RH (in HFF)
Assay: parasite growth relative to the screen mean (all compounds = 100%); higher = less inhibition of parasite growth
Conditions: 5 µM; 72 h; oxygen 21 %
Method in brief: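 Parasite growth was reported relative to the screen mean. In that scale, the mean of all compounds equals 100%, and values are averaged over two screens. Compounds from 10 mM DMSO stocks were pin-transferred to 5 µM final onto confluent human foreskin fibroblasts in 96-well plates, infected within 2 h with RH β-Gal–GFP Toxoplasma (MOI 1:5) and grown 72 h at 21% O2, with parasite number read by a CPRG β-Gal assay against in-plate standard curves. Uninfected host-cell viability was checked with CellTiter-Blue.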

| Structure (SMILES) | parasite growth [%] |
| --- | --- |
| CCOC(=O)[C@]12CC1/C(=N\O)c1ccccc1O2 (stereo not given in full) | 83 ± 23 |
| CC(C)NC[C@H](O)COc1ccc(CC(N)=O)cc1 [S-(-)-Atenolol] | 149 ± 12 |
| CN(C)c1nc(N)c(C(=O)Nc2cccnc2)nc1Cl [ACDPP hydrochloride] | 88.7 ± 3 |
| CNC(=C[N+](=O)[O-])NCCSCc1ccc(CN(C)C)o1 [Ranitidine hydrochloride] | 94.7 ± 18 |
| NC(=O)OCC(COC(N)=O)c1ccccc1 [Felbamate] | 85.9 ± 60 |
| CN(C)C(=O)C(CCN1CCC(O)(c2ccc(Cl)cc2)CC1)(c1ccccc1)c1ccccc1 [Loperamide hydrochloride] | 20.6 ± 19 |
| COc1cccc(NC(=O)/C=C/c2ccc(Cl)cc2)c1 | 136.1 ± 0.67 |
| CCOC(=O)[C@H](CCc1ccccc1)N[C@@H](C)C(=O)N1Cc2cc(OC)c(OC)cc2C[C@H]1C(=O)O [Moexipril hydrochloride] | 63.9 ± 14 |
| CCS(=O)(=O)N(C)[C@H]1c2cc(C#N)ccc2OC(C)(C)[C@@H]1O [(-)-[3R,4S]-Chromanol 293B] | 121 ± 9.2 |
| COc1ccc(CCN(C)CCCOc2ccc(S(=O)(=O)c3c(C(C)C)c4ccccc4n3C)cc2)cc1OC | < 0 |
| COc1cc(N)c(Cl)cc1C(=O)CCC1CCN(CCNS(C)(=O)=O)CC1 | 74.1 ± 2.4 |
| C1CCC2(CC1)CCNCC2 [4,4-Pentamethylenepiperidine hydrochloride] | 107 ± 22 |
| COCCCC/C(=N\OCCN)c1ccc(C(F)(F)F)cc1 [Fluvoxamine maleate] | 49.7 ± 11 |
| CC[N+](CC)(CC)CC(=O)Nc1c(C)cccc1C [QX 314 chloride] | 133 ± 29 |
| CCN1CCC[C@H]1CNC(=O)c1c(OC)ccc(Br)c1OC [Remoxipride hydrochloride] | 113 ± 3.8 |
| CCS(=O)(=O)N(C)[C@H]1c2cc(C#N)ccc2OC(C)(C)[C@@H]1O (racemic) [Chromanol 293B] | 142 ± 10 |
| CCCCCCCCc1ccc(-c2ccc(C(=O)O)cc2)cc1 | 111 ± 17 |
| O=C(O)c1ccc(-c2ccc3cc(O)c(C45CC6CC(CC(C6)C4)C5)cc3c2)cc1 | 146 ± 18 |
| CC(/C=C/c1cccc(Oc2ccc(F)cc2)c1)N(O)C(N)=O (stereo not given) | 184 ± 12 |
| COc1cc(SC)ccc1C(=O)N1CCC(Cc2ccccc2)CC1 | 112 ± 5.8 |
| CCN(CC)CCOCCOC(=O)C1(c2ccccc2)CCCC1 [Carbetapentane citrate] | 137 ± 18 |
| NC(=O)N1C(=O)/C(=C(\O)c2cccs2)c2cc(Cl)ccc21 [Tenidap] | 134 ± 18 |
| N#C/C(=C\c1ccc(O)c(O)c1)C(=O)NCc1ccccc1 | 148 ± 13 |

| Structure (SMILES) | parasite growth [%] |
| --- | --- |
| CCCCC[C@H](O)/C=C/[C@H]1[C@H](O)CC(=O)[C@@H]1C/C=C\CCCC(=O)O [Prostaglandin E2] | 122 ± 1.1 |
| Cc1nn(C)c2nc(NNC(=O)Nc3cc(Cl)nc(Cl)c3)cc(C(C)C)c12 | 97.4 ± 3 |
| CCCCCCCCCCCCCCCC(=O)C(F)(F)F | 108 ± 7.6 |
| Oc1c2ccccc2c2c3c(cccc13)N=N2 | 7.23 ± 4.4 |
| CC(C)(C)[N+]([O-])=Cc1ccc(S(=O)(=O)O)cc1S(=O)(=O)O | 86.3 ± 26 |
| CCCc1c(OCCCOc2ccc(OCC(=O)O)cc2)ccc(C(C)=O)c1O | 135 ± 1.4 |
| NC(=O)CNCCC(c1ccccc1)c1ccccc1 [N20C hydrochloride] | 71.4 ± 14 |
| N[C@@H](CSS(=O)(=O)O)C(=O)O [S-Sulfo-L-cysteine sodium salt] | 101 ± 6.6 |
| CN(C)C/C=C(/c1ccc(Br)cc1)c1cccnc1 [Zimelidine dihydrochloride] | 126 ± 4.6 |
| CC(C)c1onc(-c2c(Cl)cccc2Cl)c1COc1ccc(/C=C/c2cccc(C(=O)O)c2)c(Cl)c1 | 95.6 ± 18 |
| N[C@H](C(=O)O)[C@H](OCc1ccccc1)C(=O)O (racemic) | 80.3 ± 61 |
| COc1ccc2[nH]c(C(=O)c3ccccc3)cc2c1 | 38.5 ± 2.6 |
| O=C(OCCN1CCCCC1)c1c[nH]c2ccccc12 | 113 ± 7.7 |
| Cc1cc(NC(=O)Nc2ccc(N(C)C)cc2)c2cc(F)cc(F)c2n1 | 159 ± 3.7 |
| COc1[nH]c2ccc(F)cc2c1C(=O)OCC1CCN(CCNS(C)(=O)=O)CC1.NS(=O)(=O)O | 80.2 ± 32 |
| CN(CCOc1ccc(C[C@H](Nc2ccccc2C(=O)c2ccccc2)C(=O)O)cc1)c1ccccn1 | 30 ± 17 |
| Nc1ncnc2n[nH]c(Nc3ccc(F)cc3)c12 | 94.4 ± 26 |
| NC(N)=Nc1ccc(Cl)cc1 [4-Chlorophenylguanidine hydrochloride] | 125 ± 3.5 |
| CC1(C)CC(=O)C(C2C3=C(CC(C)(C)CC3=O)Oc3ccccc32)C(=O)C1 (stereo not given) | 127 ± 18 |
| c1ccc(N2CCN(Cc3nc4ccccc4[nH]3)CC2)nc1 [ABT 724 trihydrochloride] | 98.1 ± 12 |
| O=C(Nc1ccc(C(F)(F)F)cn1)N1CCN(c2ncccc2C(F)(F)F)CC1 | 135 ± 6.2 |
| COc1cc2ncn(-c3cc(OCc4ccccc4C(F)(F)F)c(C(N)=O)s3)c2cc1OC | 93.1 ± 20 |
